Bioassay records from PubChem BioAssay.
Tg IFNy HTS – T. gondii growth inhibition with IFN-gamma, primary screen, cell-based. Toxoplasma gondii growth in IFN-gamma-treated host cells; stronger effect = lower value. activity change, negative = inhibition, % (no concentration beside the values). actives 3.8% (n = 69,000); in the data active means activity change below about -70%, passing the limit was not always enough;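 further: host cells are HeLa cells infected with Toxoplasma gondii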
* = called active by the depositor; ! = a repeat was not active. The entries come from a sample that favours hits as a whole.

SMILES	Tg IFNy HTS
O=C(c1ccc(Br)cc1)N1CCc2c([nH]c3ccccc23)C1c1ccccc1 (stereo not drawn)	-48
COc1ccc(NC(=O)c2nnn(Cc3nc(-c4cccc(OC)c4OC)oc3C)c2C)cc1Cl	32
Cc1ccc(C2c3[nH]c4ccccc4c3CCN2C(=O)CCC2CCCC2)cc1 (stereo not drawn)	-67
CC1=C(C(=O)N2CCC(CCN3CCCC3=O)CC2)C(C)NC(=O)N1 (stereo not drawn)	-3
CN1C(=O)c2cc(NC(=O)c3ccc(F)c(F)c3)ccc2OC[C@@H]2O[C@@H](CC(=O)N3CCCCC3)CC[C@H]21	-9
COCCN(CCOC)C(=O)c1ccc2ccc(N3CCC(C)CC3)n2c1	-88*
CCOC(=O)c1c(NC(=O)c2c(C)nn(-c3ccccc3)c2Cl)sc(C)c1C	-48
Cc1nc2nc(C(=O)N3CCc4[nH]c5c(C)cccc5c4C3)cc(C(C)(C)C)n2n1	-41
CC1CCCCN1S(=O)(=O)c1ccc2c(c1)CCC(=O)N2CC(=O)Nc1ccc2c(c1)OCCO2 (stereo not drawn)	-12
CC(C)c1nn(C)c2c1C(c1nc(-c3ccc(Cl)cc3)no1)CC(=O)N2 (stereo not drawn)	-85*
Fc1cccc(CNc2c3c(nc4cc(-c5cccc(Cl)c5)nn24)CCC3)c1	-90*
Cc1ccc(S(=O)(=O)Nc2ccc3c(c2)C(=O)N([C@H](C)CO)C[C@@H](C)[C@H](CN(C)Cc2ccc(C(F)(F)F)cc2)O3)cc1	-20
O=C(c1ccccc1)N1CCC2(CC1)Nc1ccc(Cl)cc1-n1cccc12	6
CCOC(=O)COc1nc2ccc(Cl)cc2c(-c2ccccc2)c1C(C)=O	-23
COc1ccc(-c2ccnc(-c3cccs3)n2)cc1	-103*
O=C(Nc1ccc(N2CCCCC2)cc1)c1ccccc1Cl	199
CN(C)CC1(O)CCCN(C(=O)CCn2ccccc2=O)CC1 (stereo not drawn)	15
O=C(c1cn[nH]c1-n1cnnn1)N1CCCC(CCc2ccc(F)cc2)C1 (stereo not drawn)	-13
O=C(Cc1ccc(F)cc1)NCCc1csc(-c2ccc(F)cc2)n1	30
CSc1ccc(NC(=O)N2CCC(c3nc(C(=O)N4CCCCC4)c(C)o3)CC2)cc1	-64
CC(C)(C)c1cc(C2=NNC(O)(C(F)(F)F)C2)c2c(c1)C(C)(C)CC2 (stereo not drawn)	-100*
CCOc1ccc(S(=O)(=O)N2CCc3nc(-c4ccccc4)sc3C2)cc1	15
Cc1nc(C)c(C(=O)N2CCC(C(=O)N3CCCCCC3)C2)o1 (stereo not drawn)	-11
CC(=O)N1CCOCC12CCN(Cc1csc(C)n1)CC2	2
CCOC(=O)c1c(C)nc2ccc(Cl)cc2c1-c1ccccc1	-5
SMILES	Tg IFNy HTS
CCOc1ccc(S(=O)(=O)n2cc(F)c(=O)[nH]c2=O)cc1	-85*
CCC(=O)N1CCCC(C2C(=O)Nc3ccccc32)C1 (stereo not drawn)	1
Cc1cc(NC(=O)CSc2nc(C34CC5CC(CC(C5)C3)C4)nc3ccccc23)no1	-31
Cc1ccc(S(=O)(=O)Nc2ccc3c(c2)C(=O)N([C@H](C)CO)C[C@@H](C)[C@H](CN(C)S(=O)(=O)c2cccs2)OCCCC[C@H](C)O3)cc1	-131*
CC(C)CN1CCC(N2CCC(C(=O)N3CCOCC3)CC2)CC1	-35
Cc1noc(C)c1NC(=O)Nc1ccc2c(c1)CC(=O)N([C@H](C)CO)C[C@H](C)[C@H](CN(C)Cc1ccc(C(F)(F)F)cc1)O2	7
COC(=O)c1ccc(Cl)cc1NC(=O)c1c(-c2c(F)cccc2Cl)noc1C	-19
CCOc1cc(C(=O)N2CCc3c([nH]c4ccccc34)C2c2cccnc2)cc(OCC)c1OCC (stereo not drawn)	-67
O=C(O)c1cc(=O)c2ccccc2o1	6
O=C(C[C@H]1CC[C@@H]2[C@H](COC[C@H](O)CN2Cc2cc(F)ccc2F)O1)NCc1ccc(Oc2ccccc2)cc1	-66
COc1cc(O)c2c(=O)c(OC)c(-c3ccc(OC)c(OC)c3)oc2c1	19
Cc1ccc(-c2nc(CNS(=O)(=O)c3c(C)cc(C)cc3C)c(C)o2)cc1	-23
CC1Cc2ccccc2N1C(=O)Cn1nc(-c2ccncc2)oc1=O (stereo not drawn)	-12
C[C@H](CO)N1C[C@H](C)[C@H](CN(C)S(=O)(=O)c2cn(C)cn2)Oc2cc(C#Cc3cccc(F)c3)ccc2S1(=O)=O	-93*
S=C(NCc1ccccc1)NCc1cccc(CNC(=S)NCc2ccccc2)c1	-2
O=C(C[C@@H]1CC[C@@H]2[C@H](COC[C@H](O)CN2Cc2cc(F)ccc2F)O1)NCc1ccc(Oc2ccccc2)cc1	-45
Cc1oc(-c2cccc(Cl)c2)nc1CSc1nc2c(=O)[nH]cnc2n1-c1ccccc1	-84*
Cc1noc(C)c1NC(=O)Nc1ccc2c(c1)C(=O)N([C@H](C)CO)C[C@H](C)[C@H](CN(C)S(=O)(=O)c1cccs1)OCCCC[C@H](C)O2	262
Cc1[nH]c2c(C(=O)NC3CCCN(C)C3)cccc2c1C (stereo not drawn)	16
Cc1ccccc1-c1nc(COc2ccccc2OCC(N)=O)c(C)o1	-6
CCCCCCCCCCCC1C(=O)C(=O)CC(=O)C1=O	-82*!
O=C(NCCCc1ccc(F)cc1)c1n[nH]c2c1CCCCC2	-5
O=C(O)c1cc(N=Nc2ccc(O)c(C(=O)O)c2)ccc1O	12
O=C1CCC2(CCN(C(=O)C3CC=CC3)CC2)N1	24
Cc1oc(-c2ccc(Cl)cc2)cc1COC(=O)Nc1ccc(OC(F)(F)F)cc1	-19
SMILES	Tg IFNy HTS
CCc1nnc(NC(=O)c2ccc(S(=O)(=O)NCC(C)C)cc2)s1	-75*
COc1ccc(N2CCN(C(=O)CSc3nnc(N)s3)CC2)cc1	50
C[C@H]1CN([C@@H](C)CO)S(=O)(=O)c2ccc(C#CCC3CCCC3)cc2O[C@@H]1CN(C)C(=O)c1cnccn1	-53
CC(C)C(C)NC(=O)c1ncn2c1CN(CC1CC1)S(=O)(=O)c1ccccc1-2 (stereo not drawn)	-13
O=C1C2C3C=CC(C2C(=O)N1Cc1cccnc1)C1C(=O)N(Cc2cccnc2)C(=O)C31 (stereo not drawn)	18
COc1ccc(-c2nc3c(s2)CN(C(=O)Nc2ccc(C)cc2)CC3)cc1OC	-42
O=S(=O)(c1ccc(F)cc1)N1C[C@H]2[C@@H](c3ccccc31)[C@@H](CO)N2Cc1ccccc1Cl	-79*
N#CCS(=O)(=O)Cc1c(F)cccc1Cl	-55
CCOC(=O)c1nc(N(CC)c2ccc(OC)cc2)c2ccccc2n1	-55
COCC(=O)Nc1cc(C(=O)N2CCN(c3ccc(Cl)cn3)CC2)c2c(c1)nc(C1CCC1)n2C	7
CCN1CCCC1CNC(=O)c1ccc2c(c1)[nH]c(=O)n2Cc1ccc(OC)cc1 (stereo not drawn)	-30
Cc1ccccc1C(=O)NN1C(=O)c2ccccc2C1=O	-31
O=c1[nH]nc(-c2cc3c(s2)CCCC3)o1	-100*
Cc1ccc(Nc2nc(N)nc(CSc3nc4ccccc4s3)n2)cc1	-64
